The values below come from PubChem BioAssay (NCI).

Test in all cases: NCI-60 one-dose screen, 48 h (100 = growth as untreated, 0 = no growth, -100 = all killed)
What all share (conditions): 10 µM unless noted

Assay [1] relates to SK-MEL-2 melanoma.
Assay [2] has as its system EKVX NSCLC.
In assay [3] the test system is SN12C renal.
The test system of assay [4] is UO-31 renal.
The test system of assay [5] is TK-10 renal.
Assay [6] has as its system A498 renal.
Assay [7] deals with CCRF-CEM leukemia.
Assay [8] relates to MOLT-4 leukemia.
Assay [9] concerns SR leukemia.
Assay [10] deals with RPMI-8226 leukemia.
The test system of assay [11] is OVCAR-8 ovarian.
In assay [12] the test system is OVCAR-5 ovarian.
For assay [13], the system named is OVCAR-4 ovarian.
The subject of assay [14] is SK-OV-3 ovarian.
Assay [15] relates to IGROV1 ovarian.
For assay [16], the system named is OVCAR-3 ovarian.
For assay [17], the system named is HS 578T breast.
The subject of assay [18] is NCI/ADR-RES ovarian.

Molecules are shown by their SMILES. Compounds without any hit were thinned out: in the full panel of roughly 83,000, 20% have a hit.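 Testing used 96-well plates and a 48-hour single-concentration exposure. Example: -40 means 40% of the starting cells died.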 A number with no mark means an inactive call. The source made the active and inactive calls. The calls were made as follows: active = growth percent below 10; inactive = the rest.

As to `C=CCOc1ccc(/C(Cl)=N/N=C(\Cl)c2cc(OC)c(OC)c(OC)c2)cc1`, the growth in assay [1] is 71.8%; in [2], 88.7%; in assay [3] it was 84.1%; in assay [4], 68%; in assay [5], 96.4%; in assay [6] it was 76.8%. Further, the growth in assay [7] was 34%; in assay [8] it was 30.8%; in assay [9], 17%; in [10], 70.3%; in assay [11], 62.6%; in [12], 97.5%. For the same compound, the growth in assay [13] was 84.3%; in assay [14], 64.7%; in assay [15], 64%; in assay [16], 77.1%; in assay [17] it was 75.5%; in [18], 77.6%.

For `O=C(CSc1nnc(-c2ccc(Cl)cc2)o1)Nc1ccc(C(=O)/C=C/c2ccccc2)cc1`, the growth in assay [1] was 92.9%; in assay [2], 98%; in assay [3], 95.5%; in [4], 80.1%; in assay [5], 93.7%; in assay [6] it was 95.7%. The growth was 86.1% in assay [7]; 93.1% in assay [8]; 60.4% in assay [9]; 68.7% in [10]; 97.3% in assay [11]; 106% in [12]. Further, the growth in assay [13] is 101%; in [14] it was 117%; in [15], 95.7%; in assay [16], 108%; in assay [17], 101%; in assay [18], 88.1%.

With `COc1ccc(/C=C/C(=O)c2ccc(Oc3ncnc4ccccc34)cc2)cc1OC`, the growth in assay [1] is 89.8%; in assay [2], 77.7%; in [3], 79%; in assay [4], 51.1%; in assay [5], 96.6%; in [6], 98.9%. Moreover, the growth in assay [7] was 46.4%; in assay [8], 56.6%; in assay [9], 16.7%; in assay [10], 0.391% (active); in assay [11] it was 85.1%; in assay [12] it was 92.9%. The growth is 70.4% in assay [13]; 91.1% in assay [14]; 33.5% in [15]; 43.8% in assay [16]; 88.5% in assay [17]; 80.3% in assay [18].

As to `NC(=S)NNC1CCCCC1`, the growth in assay [1] was 97.3%; in [2] it was 89.9%; in [3] it was 95.7%; in [4], 72.6%; in [5], 97.2%; in assay [6], 100%. For the same compound, the growth in assay [7] is 84.9%; in assay [8], 70.9%; in assay [9] it was 99.1%; in assay [10], 93.9%; in [11], 91.2%; in [12], 102%. The growth was 91.1% in [13]; 93.3% in assay [14]; 96.4% in [15]; 110% in assay [16]; 101% in assay [17]; 101% in assay [18].

For `Cc1cc(-c2ccccc2)nc2ccccc12`, the growth in assay [1] was 109%; in assay [2], 81.1%; in assay [3], 104%; in [4] it was 77%; in assay [5] it was 135%; in [6], 106%. Further, the growth was 84.9% in assay [7]; 91.5% in assay [8]; 97.1% in assay [9]; 83.3% in [10]; 98.1% in [11]; 115% in [12]. Further, the growth in [13] was 90.1%; in assay [14], 74.9%; in assay [15], 92.5%; in assay [16], 105%; in [17] it was 97.3%; in assay [18], 102%.

Consider `CC12CCC3C(CCC4CC(O)CCC43C)C1C/C(=C/O)C(=O)O2` (configuration not stated), for which the growth in [1] is 104%; in [2], 104%; in assay [3] it was 104%; in assay [4], 91%; in [5], 89.4%; in [6], 62.7%. Also, the growth is 92.6% in [7]; 101% in assay [8]; 96.1% in assay [9]; 91.3% in assay [10]; 104% in assay [11]; 111% in assay [12]. In addition, the growth in assay [13] was 134%; in assay [14], 105%; in assay [15], 105%; in assay [16], 103%; in [17], 98.4%; in [18] it was 108%.

For the compound `CCc1cccc(C)c1NC(=O)c1sc2nc3c(cc2c1N)CCCCC3`, the growth in assay [1] is 38.9%; in assay [2], 45.7%; in [3], 41.1%; in assay [4], 51%; in assay [5] it was 66.7%; in assay [6] it was 8.2% (active). Besides, the growth in assay [7] is 16.6%; in assay [8] it was 26.7%; in [9] it was 14.4%; in [10], 12.2%; in assay [11], 28.9%; in assay [12] it was 45%. In addition, the growth was 63.9% in assay [13]; 36.9% in [14]; 46.5% in [15]; 3.96% (active) in assay [16]; 36% in assay [17]; 14.2% in [18].

In the case of `COc1ccc2c(-c3ccc(F)cc3)c(C#N)c(=NC(C)=O)oc2c1`, the growth was 26.5% in [1]; 62.8% in assay [2]; 56.9% in [3]; 50.4% in [4]; 78.1% in [5]; 18.1% in assay [6]. Moreover, the growth is 13.1% in assay [7]; 29.6% in assay [8]; 13.7% in [9]; 12.3% in assay [10]; 50.2% in assay [11]; 103% in assay [12]. Also, the growth in [13] was 92.5%; in [14] it was 44.6%; in [15] it was 54%; in assay [16] it was 18.2%; in assay [17] it was 42.9%; in assay [18], 31.2%.

In the case of `OCc1cn(-c2ccc(Cl)cc2)nc1-c1ccc(O)cc1`, the growth was 95.8% in assay [1]; 89.7% in assay [2]; 94.3% in assay [3]; 63.5% in [4]; 102% in assay [5]; 96.9% in assay [6]. The growth in [7] is 50.3%; in assay [8], 53.6%; in [9], 82.1%; in [10], 97.3%; in [11], 106%; in [12], 99.9%. The growth in assay [13] was 91.6%; in assay [14], 105%; in assay [15], 91.3%; in assay [16], 108%; in assay [17] it was 105%; in assay [18], 94.7%.
